Experimental data as given in PubChem BioAssay AID686979 (National Center for Advancing Translational Sciences (NCATS), 2013).
The campaign covered roughly 420,000 compounds. About 50,000 (12%) were called active. Inconclusive results (about 26%) are left out. What follows is part of a selection rich in actives, with near analogues and random picks from the rest. Unmarked numbers belong to inactive results. The call rests on the fitted dose curve; in most records, active means well fitted inhibition curve with a large enough effect; inconclusive means small, poorly fitted or top-dose-only effect; inactive means flat fitted curve, though single readings scatter.

test: qHTS for Inhibitors of human tyrosyl-DNA phosphodiesterase 1 (TDP1): qHTS in cells in presence of CPT; conditions: chicken DT40 Tdp1-/-;hTDP1 cells + 20 nM CPT, ATP luminescence, 48 h; series mostly up to 46.2 µM; activity change, negative = growth inhibition: at the top concentration; further: nearly all actives have a fitted effect of over 55% in size
Summary of the method: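 Chicken DT40 Tdp1-/- cells complemented with human TDP1, 400 cells/well, exposed to compounds plus 20 nM camptothecin for at least 48 h at 37 C; viability read as ATP content by CellTiter-Glo luminescence.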
On the % scale 0 is the no-effect control and ±100 the full control effect; potency means the concentration at half of the fitted maximal effect.

| SMILES | activity change, negative = growth inhibition | Potency |
| --- | --- | --- |
| N#Cc1ccc(CSc2ncccn2)cc1 | 0.611% | – |
| Cc1nn(C)c(C)c1NS(=O)(=O)c1ccc(OC(F)(F)F)cc1 | – | 23.1 µM (active) |
| O=C(O)CCN(Cc1ccccc1)S(=O)(=O)c1c(Cl)cccc1Cl | -12.6% | – |
| COc1ccc(-c2n[nH]c(C)c2-c2ccc(OC)c(OC)c2)c(O)c1 | – | 20.6 µM (active) |
| Cc1ccccc1NC(=O)Cn1c(=O)n(CCCCC(=O)NCc2ccccc2Cl)c(=O)c2ccccc21 | -29.1% | – |
| CN1CCN(CCC(=O)N/N=C/C=C2\N(C)c3ccccc3C2(C)C)CC1 | -20.6% | – |
| COc1ccc(N2C(=O)C(O)C2c2ccc(C)cc2)cc1 (configuration not stated) | -18.6% | – |
| COc1ccccc1NC(=O)CSc1nnc(Cc2cccn2C)n1-c1ccc(F)cc1 | -7.4% | – |
| O=c1[nH]snc1-c1c(Cl)cccc1Cl | 6.18% | – |
| Cc1cccc(NS(=O)(=O)c2ccc([N+](=O)[O-])cc2)n1 | -0.281% | – |
| COc1ccc2[nH]cc(CCN3C(=O)c4ccc(C(=O)O)cc4C3=O)c2c1 | -5.94% | – |
| COc1ccccc1-n1c(SCC(=O)Nc2cccc(C(=O)O)c2)nnc1-c1ccccc1O | -3.19% | – |
| Cc1nn(-c2ccccc2)c(C)c1NC(=O)COC(=O)c1cc(Cl)ccc1O | -1.94% | – |
| Cc1ccc(O)c(/C=N/NC(=O)COc2ccc3c(C)cc(=O)oc3c2)c1 | – | 20.6 µM (active) |
| COc1ccccc1OCC(=O)Nc1nnc2n1CCS2 | -2.33% | – |
| O=C1NC[C@@H](Cc2ccc(O)cc2)N(CCc2cccc(F)c2)C1=O | -0.54% | – |
| O=C(OCC(=O)N1CCN(C(=O)c2ccco2)CC1)c1ccc(Cl)c(Cl)c1 | -19.4% | – |
| Nc1cccc(OCCCCCOc2cccc(N)c2)c1 | -17.9% | – |
| Cc1cc(C)c(-c2csc(NC(=O)CCCc3nc4ccccc4c(=O)[nH]3)n2)c(C)c1 | – | 18.4 µM (active) |
| COC(=O)C1=C(NC(=O)C(C)(C)C)CCS1 | -7.7% | – |
| Cc1ccc(-n2c3nc(=O)[nH]c(=O)c-3cc3c(Cl)cccc32)cc1 | – | 1.46 µM (active) |
| CC1CN(C(=O)N2CCC(C(=O)NCc3cccs3)CC2)c2ccccc2O1 (configuration not stated) | -3.5% | – |
| S=c1[nH]nc(COc2ccccc2)n1-c1ccccc1 | -1.82% | – |
| COC(=O)C[C@H]1C=C[C@@H](NS(=O)(=O)c2ccc(C)cc2)[C@@H](CO)O1 | 13.9% | – |
| O=C1OC(C(=O)Nc2cccc(Br)c2)Cc2ccccc21 (configuration not stated) | 8.89% | – |
| COc1cccc2sc(N(CCCN(C)C)C(=O)C(c3ccccc3)c3ccccc3)nc12 | – | 20.6 µM (active) |

| SMILES | activity change, negative = growth inhibition | Potency |
| --- | --- | --- |
| COc1ccc(/C=N/NC(=O)CNC(=O)c2ccc(S(=O)(=O)N3CCCC3)cc2)c(OC)c1 | -12.7% | – |
| CCCCCNC(=O)C(c1ccc(OC)cc1)n1c(=O)c(-c2ccccc2)nc2ccccc21 (configuration not stated) | – | 23.1 µM (active) |
| COc1ccc(OC)c(Cc2nnc(CCC(=O)NC3CCCC3)o2)c1 | 24.7% | – |
| Cc1ccc(N2CC(C(=O)Nc3ccc(S(=O)(=O)N4CCCC4)cc3)CC2=O)cc1C (configuration not stated) | -24.4% | – |
| CCOc1cc(NS(=O)(=O)c2ccc(OC)cc2)c(OCC)cc1NC(C)=O | -0.871% | – |
| Cc1cc(N2CCOCC2)nc(-c2ccc(Br)cc2)n1 | -12.4% | – |
| CC1CCCCN1S(=O)(=O)c1ccc(C(=O)Nc2nnc(-c3cccs3)o2)cc1 (configuration not stated) | – | 6.51 µM (active) |
| COc1ccc(C(=O)NN(C)c2nc(-c3ccccc3)cc(C)c2S(C)(=O)=O)cc1 | – | 16.4 µM (active) |
| O=C(Nc1cccc(F)c1)N1CC2(CCN(C(=O)c3cnccn3)CC2)C1 | 1.43% | – |
| O=C(NCCCN1CCOCC1)c1ccccc1NS(=O)(=O)c1ccc(Br)cc1 | 2.63% | – |
| CCOC(=O)C1CCN(C(=O)c2cccc(S(=O)(=O)N(CC)c3ccccc3)c2)CC1 | – | 14.6 µM (active) |
| CC1Cc2ccccc2N1S(=O)(=O)c1cccc(C(=O)OCC(=O)N2CCOCC2)c1 (configuration not stated) | -10.9% | – |
| CCOc1ccc(NC(=O)CN(C)C(=O)c2c(C)noc2C)cc1OCC | 1.04% | – |
| CCCCNC(=O)N(O)C1N(/N=C/c2ccccc2O)C(=S)SC1(C)C (configuration not stated) | -27.3% | – |
| Cc1ccc(NC(=O)CCCn2c(=O)c3cccn3c3ccccc32)cc1Cl | -24.8% | – |
| CC1(C)CC(=O)C(C=NCCN2CCN(C(=S)Nc3cccc(Cl)c3)CC2)=C(O)C1 | 0.286% | – |
| COCc1nnc(NC(=O)c2ccc3c(c2)OCO3)s1 | 2.7% | – |
| Cc1ccc2c(c1)N(CC(=O)N1CCCC(C)C1)C(=O)CO2 (configuration not stated) | 2.29% | – |
| CCCN1CCc2nc(N3CCN(C)CC3)ncc2C1 | -2.71% | – |
| CC(=O)Oc1ccc(-c2nc3c(C)cccc3c(=O)o2)cc1 | -4.34% | – |
| S=c1[nH]nc(-c2ccccc2)n1/N=C/c1c[nH]c2ccccc12 | -3.77% | – |
| O=C(Nc1ccc2nc3n(c(=O)c2c1)CCCC3)c1ccc(Cl)nc1 | -13.5% | – |
| COCCNC(=O)CSc1nc(N)c(NC(=O)c2ccco2)c(=O)[nH]1 | 3.53% | – |
| COc1ccc(NC(=O)CN(C)C(=O)Cc2coc3cc(C)c(C)cc23)cc1 | -2.55% | – |
| Brc1nc2ncnc(NCc3ccco3)c2[nH]1 | -15.7% | – |
| COCCNC(=O)c1ccccc1NS(=O)(=O)c1ccc(C)c([N+](=O)[O-])c1 | -3.71% | – |
